Results as given in PubChem BioAssay (NCI).
About 83,000 compounds went through this panel and 20% of them were active in at least one assay; those are over-represented in the sample as a whole.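 Testing used 96-well plates and a 48-hour single-concentration exposure. Example: -40 means 40% of the starting cells died.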 Unmarked numbers belong to inactive results. Active and inactive are the calls of the source. The calls were made as follows: active = growth percent below 10; inactive = the rest.

Tested on: UO-31 renal
Assay: NCI-60 one-dose screen, 48 h (100 = growth as untreated, 0 = no growth, -100 = all killed)
Conditions: 10 µM

Row | SMILES | growth [%]
1 | N#Cc1ccc(NC(=O)Nc2cccc(C#N)c2)cc1 | 75.6
2 | OC(c1ccccn1)C(O)c1ccccn1 (centres undefined) | 89
3 | CCCNC(=O)c1ccc(S(N)(=O)=O)cc1 | 107
4 | O=[N+]([O-])c1cccc(N=Nc2ccc(O)cc2O)c1 | 57.3
5 | NC(=S)N/N=C/c1ccc(N)cc1 | 91.6
6 | Cc1ccccc1N=C(c1ccccc1)C1C(=O)c2ccccc2C1=O | 82.5
7 | CC(=O)OCC1=CC2OC(=O)C3=COC(OC4OC(CO)C(O)C(O)C4O)C1C32 (centres undefined) | 96.7
8 | COc1ccc(C2(O)CCCCC2)cc1 | 97
9 | CC(=O)Nc1ccc(NC(C)=O)c2c1C(=O)c1ccccc1C2=O | 59.5

Tested on: TK-10 renal
Assay: as above
Conditions: 10 µM unless noted

Row | SMILES | growth
10 | Nc1ncnc2[nH]ncc12 | 1.19% (active)
11 | COC(=O)c1[nH]c(=O)c(C#N)c(C(=O)OC)c1C(=O)c1ccccc1 | 143%
12 | CCS(=O)(=O)CCCl | 96.5%
13 | CN(C)CCN(C)CC(C)(C)C(=O)/C=C/c1ccc(Cl)cc1 | 0.991% (active)
14 | CS(=O)CC1=NC(=N)N=C1CS(C)=O (centres undefined) | 101%
15 | Cc1cc2nc(CC(=O)c3cccc([N+](=O)[O-])c3)c(=O)[nH]c2cc1C | 115%
16 | CCOC(=O)c1cc(/C=C/c2cccc(Cl)c2)on1 | 111%
17 | Cc1ccc(/C=C2\SC(=S)N(c3ccc(F)cc3)C2=O)o1 | 102%
18 | CC1(O)OC(COc2ccc(Cl)cc2)COC1O (centres undefined) | 108%
19 | O=C1Cc2ccccc2C(=O)O1 | 110%
